Experimental data reported in PubChem BioAssay (EPA / NIEHS).
“And” between values parts separate entries of the source, which are not always exact repeats. Equal values may be shown once. Results filed as inconclusive are left out. More than one record can exist for a structure, and the calls need not agree. The source made the active and inactive calls. How the source made its calls: active means hit-call score of the fitted dose curve at least 0.9, where 1 is the maximum; inconclusive means response in the unintended direction; inactive means score below 0.9.

read-out: xenobiotic metabolism (CYP1A2), CYP1A2 (gene 1544); assay: CLD_CYP1A2_48hr: CellzDirect (CLD) Gene Expression Assay for xenobiotic metabolism (CYP1A2) at 48 hours (AID 2283703)
Description: CLD_48hr is a cell-based, multiplexed-readout assay that uses hepatocyte, a human liver primary cell, with measurements taken at 48 hours after chemical dosing in a 96-well plate.CLD_CYP1A2_48hr is one of 16 assay component(s) measured or calculated from the CLD_48hr assay. It is designed to make measurements of mRNA induction, a form of inducible reporter, as detected with chemiluminescence signals by Quantitative Nuclease Protection Assay (qNPA) technology.Data from the assay component CLD_CYP1A2_48hr was analyzed at the endpoint, CLD_CYP1A2_48hr, in the positive analysis fitting direction relative to DMSO as the negative control and baseline of activity. Using a type of inducible reporter, gain-of-signal activity can be used to understand changes in the reporter gene as they relate to the gene CYP1A2. Furthermore, this assay endpoint can be referred to as a primary readout. To generalize the intended target to other relatable targets, this assay endpoint is annotated to the cyp intended target family, where subfamily is xenobiotic metabolism.
Human hepatocyte cultures were treated daily for two consecutive days with fresh dosing solutions containing appropriate concentrations of the 320 ToxCast chemicals (chemical identities were blinded to CellzDirect and other ToxCast collaborators), vehicle control (0.2% DMSO), and positive control inducers as summarized in Table 1. Due to the large number of treatment groups and chemicals examined, the ToxCast chemicals were divided into two groups (spanning two independent cultures of hepatocytes from separate donor preparations (Hu778: ToxCast plates 1 and 2; Hu776: ToxCast plates 3 and 4). Each preparation of human hepatocyte cultures was treated with respective vehicle control, medium only control, set of six positive controls/reference chemicals for the five hepatic receptor pathways, and a subset of eight of the ToxCast chemicals (indoxacarb, pyrithiobac-sodium, norflurazon, cyhalofop-butyl, methomyl, thiram, acetochlor, and propiconazole). These replicate data, coupled with internal replicates designed within the blinded ToxCast chemical library, provided additional data to evaluate interindividual differences between hepatocyte preparations and their potential impact on chemical profiles.Cell morphology and integrity were evaluated using phase-contrast microscopy as an indicator of hepatocyte cell health (Tyson & Green, 1987). Cultures for each treatment group (i.e., media, vehicle [0.2% DMSO], positive control inducers [multiple concentrations], and the ToxCast chemicals [multiple concentrations]) were observed and cell morphology was assessed relative to vehicle control cultures at each harvest time point (0, 6, 24, or 48 h). […] Images were evaluated at the conclusion of the study to assess changes in cell integrity and account for the effects of chemical exposure on uncharacteristic changes in concentration-dependent gene expression profiles. The results from these determinations of apparent cytotoxicity were annotated (yes/no) alongside the corresponding qNPA data for reference.At the conclusion of each treatment period, hepatocyte cultures (96-well) were washed with 1 volume of HBSS, lysed by addition of 25 ul ArrayPlate lysis buffer (HTG, Tucson, AZ), and 70 ul/well of Denaturation Oil, denatured by incubation at 95C for 10 min, and frozen at approximately -70C until analysis by nuclease protection assay (qNPA) (Roberts et al., 2007). For qNPA analysis, cell lysates were thawed at 50C for approximately 30 min, qNPA probes were added, and samples were incubated at 95C for 10 min to begin the detection process by denaturing the target RNA, dissociating the duplexes and secondary structure hybridization. At the conclusion of the hybridization period, S1 nuclease reagent was added to each sample to digest all nonprotected nucleotides at 50C for 60-90 min. […]

Compound | outcome | AC50
CCCCC(CC)COC(=O)c1ccccc1C(=O)OCC(CC)CCCC (stereo not given) | inactive | 
CCOc1cc(Oc2ccc(C(F)(F)F)cc2Cl)ccc1[N+](=O)[O-] |  | 0.845 µM (active)
CC(C)(C)c1ccc(CSc2cnn(C(C)(C)C)c(=O)c2Cl)cc1 | inactive | 
Oc1ccccc1-c1ccccc1 |  | 9.96 µM (active)
C=CC1(C)OC(=O)N(c2cc(Cl)cc(Cl)c2)C1=O (stereo not given) |  | 0.966 µM (active)
COC(=O)N(OC)c1ccccc1COc1ccn(-c2ccc(Cl)cc2)n1 |  | 0.54 µM (active)
COC(=O)C=C(C)OP(=O)(OC)OC | inactive | 
CCCCNC(=O)n1c(NC(=O)OC)nc2ccccc21 |  | 6.67 µM (active)
CCON=C(CC)C1=C(O)CC(c2c(C)cc(C)cc2C)CC1=O (stereo not given) | inactive | 
CCOP(=S)(OCC)SCn1c(=O)oc2cc(Cl)ccc21 |  | 3.96 µM (active)
C=CCC1=C(C)C(OC(=O)C2C(C=C(C)C)C2(C)C)CC1=O (stereo not given) | inactive | 
CC1COC(Cn2cncn2)(c2ccc(Oc3ccc(Cl)cc3)cc2Cl)O1 (stereo not given) |  | 0.397 µM (active)
CCOC(=O)CC(SP(=S)(OC)OC)C(=O)OCC (stereo not given) |  | 5.39 µM (active)
Cc1ccc(-c2c(Cl)nc(C#N)n2S(=O)(=O)N(C)C)cc1 | inactive | 
COc1nc(C)nc(NC(=O)NS(=O)(=O)c2ccccc2Cl)n1 | inactive | 
COC(=O)C(C)Oc1ccc(Oc2ccc(Cl)cc2Cl)cc1 (stereo not given) | inactive | 20 µM (active) and 12.1 µM (active)
Fc1ccc(Oc2ccnc3cc(Cl)cc(Cl)c23)cc1 |  | 3.98 µM (active)
CCCC1COC(Cn2cncn2)(c2ccc(Cl)cc2Cl)O1 (stereo not given) |  | 5.36 µM (active)
CCNc1nc(Cl)nc(NC(C)C)n1 |  | 10.2 µM (active)

Compound | outcome | AC50
CC1=C(C(=O)Nc2ccccc2)SCCO1 |  | 31.1 µM (active)
CC(Oc1ccc(Cl)cc1Cl)C(=O)O (stereo not given) | inactive | 
CC(C)Oc1cc(-n2nc(C(C)(C)C)oc2=O)c(Cl)cc1Cl |  | 6.1 µM (active)
O=C(O)COc1nc(Cl)c(Cl)cc1Cl | inactive | 
N#CC(CCc1ccc(Cl)cc1)(Cn1cncn1)c1ccccc1 (stereo not given) |  | 2.3 µM (active)
C=CCC1=C(C)[C@@H](OC(=O)[C@@H]2[C@@H](C=C(C)C)C2(C)C)CC1=O | inactive | 
O=C(Nc1ccccc1)Nc1ccnc(Cl)c1 |  | 7.3 µM (active)
O=C(O)c1nc(Cl)ccc1Cl |  | 7.28 µM (active)
CCCCNC(=O)OCC#CI | inactive | 
CCCCOC(=O)c1ccccc1C(=O)OCCCC |  | 10.6 µM (active) and 11.1 µM (active)
CNC(=S)S |  | 20 µM (active)
CON(C)C(=O)Nc1ccc(Cl)c(Cl)c1 |  | 1.27 µM (active)
COc1cnc(OC)n2nc(NS(=O)(=O)c3c(OCC(F)F)cccc3C(F)(F)F)nc12 | inactive | 
Cc1c(F)c(F)c(COC(=O)C2C(/C=C(\Cl)C(F)(F)F)C2(C)C)c(F)c1F (stereo not given) |  | 4.46 µM (active)
CCCN(CCC)c1c([N+](=O)[O-])cc(S(N)(=O)=O)cc1[N+](=O)[O-] | inactive | 
CS/C(C)=N/OC(=O)N(C)SN(C)C(=O)O/N=C(\C)SC | inactive | 
COc1nc(NC(C)C)nc(NC(C)C)n1 |  | 7.97 µM (active)
CCNc1nc(Cl)nc(NCC)n1 |  | 8.97 µM (active)
COc1nc(C)nc(NC(=O)NS(=O)(=O)c2ccccc2CCC(F)(F)F)n1 | inactive | 8.01 µM (active)
